# About 27,000 (9.3%) of roughly 290,000 compounds were called active. The sample holds actives, similar compounds and a random draw of the others, so the mix is not that of the screen. Cut-off read from the data, not from the text of the source: active = inhibition mostly above about 28% (no sharp cut-off); inactive = mostly below about 43%.
# Experiment: A qHTS for Small Molecule Inhibitors of Shiga Toxin; for inhibition: 0% is about no effect
# Conditions: Vero cells, Shiga toxin protein synthesis inhibition reporter; at 38.7 µM, active compounds read high
row,Compound,inhibition
1,O=C(NCc1ccc(Cl)cc1)C1CCN(S(=O)(=O)c2cccs2)CC1,4.43% (inactive)
2,COc1ccc(S(=O)(=O)N(C)CC(=O)Nc2ccc3c(c2)OCCO3)cc1OC,24.6% (inactive)
3,CCOC(=O)c1cn(Cc2cccc(C)c2)nn1,1.57% (inactive)
4,O=C(O)c1ccc2c(=O)n3c(nc2c1)/C(=C/c1ccc(OC(F)F)cc1OC(F)F)CC3,1.37% (inactive)
5,CC(=O)N1CCN(CC(c2ccccc2)c2ccccc2)CC1,-3.73% (inactive)
6,CN1CCN(c2ccc([N+](=O)[O-])c(Sc3nc4ccccc4[nH]3)c2)CC1,-2.62% (inactive)
7,Cc1cc(C)c(S(=O)(=O)Nc2c(C)n(C)n(-c3ccccc3)c2=O)cc1[N+](=O)[O-],-11.7% (inactive)
8,Oc1ccccc1-c1cc(-c2ccc(Cl)cc2)n[nH]1,151% (active)
9,Oc1ccc(N2CCN(C(=S)NCc3ccccc3)CC2)cc1,17.4% (inactive)
10,C/C(N)=C(/C#N)C(=O)COC(=O)C1=NN(c2ccccc2)C(=O)CC1,-13.8% (inactive)
11,COc1ccc(-c2nn(CCC#N)cc2C(=O)Nc2ccc(C(C)=O)cc2)cc1,25.5% (inactive)
12,CN(CC(=O)O)S(=O)(=O)c1ccc2oc3ccccc3c2c1,-10.6% (inactive)
13,Cc1ccc2occ(/C=N/NC(=O)c3ccccc3C)c(=O)c2c1,9.81% (inactive)
14,COc1cccc(CN(C)CC2CCCN(CCc3ccc(Cl)cc3)C2)c1OC (configuration not stated),-3.67% (inactive)
15,COC(=O)c1sc(NC(=S)NC(=O)c2ccc(C)cc2)nc1C,38.9% (inactive)
16,CCOC(=O)c1cccc(NC(=O)C2CCN(c3ncnc4c3nc3n4CCCCC3)CC2)c1,10.8% (inactive)
17,COc1ccc(-c2cc(C(F)(F)F)nc(SCCC(=O)NCc3ccco3)n2)cc1,25.3% (active)
18,O=C(CCCCCn1c(=S)[nH]c2ccsc2c1=O)NC1CCCCC1,-10.2% (inactive)
19,Cc1nc2sc3c(c2c(=O)n1NC(=O)CCl)CCCC3,-6.21% (inactive)
20,COc1ccccc1OCc1nc2ccccc2s1,63.5% (active)
21,CN(c1ccc(OCC(=O)O)cc1)S(=O)(=O)c1ccc2ccccc2c1,-4.36% (inactive)
22,N#C/C=C/N1CCN(Cc2ccc3c(c2)OCO3)CC1,-6.62% (inactive)
23,Nc1ccccc1C(=O)NC1CCCCNC1=O (configuration not stated),2.5% (inactive)
24,O=C(Nc1ccc(Cl)cc1)Nc1ccc(Oc2cccnc2)nc1,51.4% (active)
25,O=C(CCCOc1ccc(Cl)cc1Cl)NNC(=O)C1CCC1,27.9% (inactive)

row,Compound,inhibition
1,O=C(Nc1ccc2c(c1)CCC2)c1cccc(S(=O)(=O)N2CCN(c3ccc(F)cc3)CC2)c1,86.5% (active)
2,NS(=O)(=O)c1ccc(NC(=O)COC(=O)c2cc3ccccc3oc2=O)cc1,16.5% (inactive)
3,COCCCNc1nc2ccccc2nc1NS(=O)(=O)c1ccc(F)cc1,2.37% (inactive)
4,Cc1cccc(-n2cc(CN3CCN(C(=O)c4ncn[nH]4)CC3)c(-c3cccc(F)c3)n2)c1,63.8% (active)
5,Cc1cc(NC(=O)CCN2CCN(Cc3ccccc3)CC2)ccc1Br,3.31% (inactive)
6,O=C(OCC(=O)N1CCCC1)c1ccco1,24.9% (inactive)
7,CCc1ccccc1NC(=O)c1cc(-c2ccc3c(c2)OCO3)on1,25.8% (inactive)
8,Cc1ccc(C)c(NC(=S)NNC(=O)c2csc(C)c2)c1,22.3% (active)
9,O=c1ccc(-c2ccc(S(=O)(=O)Nc3ccccc3)o2)n[nH]1,-5.64% (inactive)
10,COc1ccccc1NC(=O)N1CCCC1C(=O)NCc1cccs1 (configuration not stated),-1.36% (inactive)
11,Nc1ccccc1SCc1cc([N+](=O)[O-])cc2c1OCOC2,62% (active)
12,Cc1ncc(CC(=O)n2cc(C(=O)c3cc(Cl)ccc3O)cn2)s1,8.82% (inactive)
13,O=C(Nc1ccc(N2CCCC2=O)cc1)c1cncc(Br)c1,-22% (inactive)
14,CCOc1ccc(OCCSc2nc3ccccc3n2CC(=O)O)cc1,1.74% (inactive)
15,NC(=O)C1CC(=O)N(c2ccc(OCC(=O)NCc3ccccc3)cc2)C1 (configuration not stated),-19.2% (inactive)
16,Cn1c(SCC(=O)N2CCCC2)nnc1-c1cccs1,19.8% (inactive)
17,CC1=C(C(=O)OC(C)(C)C)C(c2ccc(Br)cc2)NC(=O)N1CCCC(=O)O (configuration not stated),9.92% (inactive)
18,Cc1ccc2c(CSc3nncs3)cc(=O)oc2c1,120% (active)
19,O=C(CC1C(=O)NCCN1C(=O)c1ccc([N+](=O)[O-])cc1)Nc1cccc(Cl)c1 (configuration not stated),-30.7% (inactive)
20,CCc1ccccc1OCC(=O)Nc1ccc2c(c1)OCCO2,54.9% (active)
21,CC(C)C(=O)NCC(c1cccs1)S(=O)(=O)c1ccc(F)cc1 (configuration not stated),2.44% (inactive)
22,COc1cccc(-n2c(N)cc(=O)nc2SCC(=O)Nc2cc(C)on2)c1,13.4% (inactive)
23,Cc1nn(-c2ccccc2)c(-n2cccc2)c1C(=O)O,-10.5% (inactive)
24,O=C(CN(C(=O)CCC(=O)Nc1nccs1)c1ccc(F)cc1)NCc1ccc2c(c1)OCO2,-6.5% (inactive)
25,CCN(CC(=O)NCC(=O)Nc1cccc(C)c1C)Cc1ccccc1,-9.33% (inactive)

row,Compound,inhibition
1,COc1cccc(CC(=O)Nc2nc(-c3ccc(OC)c(OC)c3)cs2)c1,17.3% (inactive)
2,Cc1cc(C)c(S(=O)(=O)N(C)CC(=O)NCC2CCCO2)c(C)c1 (configuration not stated),-2.86% (inactive)
3,c1ccc(-c2cc(-c3nnc4sc(-c5ccccn5)nn34)[nH]n2)cc1,11.6% (inactive)
4,COc1ccc(S(=O)(=O)NNC(=O)Nc2ccc(C)cc2)c(OC)c1,-5.98% (inactive)
5,CC/C(=N\NC(=O)c1c(C)nc2ccccn12)c1ccc(Cl)cc1,-1.53% (inactive)
6,c1ccc(Cc2ccc(OCCn3ccnc3)cc2)cc1,1.57% (inactive)
7,CC(C)Oc1ccc(/C=C(\NC(=O)/C=C/c2ccco2)C(=O)NCCc2nc3ccccc3[nH]2)cc1,14.2% (inactive)
8,Cc1cccc(C)c1OCC(=O)NC(Cc1c[nH]c2ccccc12)C(=O)O (configuration not stated),-4.32% (inactive)
9,O=C(c1cc(COc2cccc(C(F)(F)F)c2)on1)N1CCSCC1,26.5% (inactive)
10,Cc1[nH]c2ccccc2c1C(=O)COC(=O)c1c(-c2ccccc2)noc1C,-2.62% (inactive)
11,Nc1nc(SCC(=O)Nc2ccc(Cl)cc2C(F)(F)F)n[nH]1,-27.1% (inactive)
12,CC1Cc2cc(/C(O)=C3\C(=O)C(=O)N(Cc4cccnc4)C3c3ccccc3F)ccc2O1 (configuration not stated),-7.46% (inactive)
13,C=CCNC(=O)c1csc(-c2ccccc2)n1,11.1% (inactive)
14,Cc1cccc(/C=N/NC(=O)CNc2cccc3ccccc23)n1,70.6% (active)
15,CC(C)Cc1cc(C(=O)NCCc2ccccc2)no1,87.5% (active)
16,COc1c(O)c2c(=O)cc(OC)c3c4c(OC)cc(=O)c5c(O)c(OC)c6c(c(c1C[C@@](C)(O)[C@H]6C(C)=O)c23)c54,10.8% (inactive)
17,COc1ccc(-n2ncc3c2CC(C)(C)CC3NC(=O)CCc2c(C)nn(C)c2C)cc1 (configuration not stated),-7.46% (inactive)
18,C/C(=N\N1CCN(Cc2ccc(C)cc2)CC1)c1ccco1,31.8% (active)
19,CCn1ccnc1CN(C)Cc1nc(-c2ccc3c(c2)OCO3)no1,50.1% (active)
20,COc1ccccc1-n1c(C)nc2cc(C(=O)NCc3ccc4c(c3)OCO4)ccc21,11.2% (inactive)
21,Cc1ccc(NC(=O)C2CC(c3ccc(F)cc3)=NO2)cc1 (configuration not stated),-22.6% (inactive)
22,Cc1ccc(C)c(NC(=S)NNC(=S)Nc2ccc(C(C)C)cc2)c1,50.1% (active)
23,C/C(=N/NC(=O)c1cc(Cl)ccc1O)C12CC3CC(CC(C3)C1)C2,25.6% (inactive)
24,Nc1ccc2nn(-c3ccc(Cl)cc3)nc2c1,99% (active)
25,O=C(CSc1nc(-c2ccccc2)cs1)Nc1cccc([N+](=O)[O-])c1,81.3% (active)

row,Compound,inhibition
1,Cc1ccc(S/C(=N\S(=O)(=O)c2ccc(Cl)cc2)c2ccccc2)cc1,11.1% (inactive)
2,O=[N+]([O-])c1cccc(Nc2c3ccccc3nc3ccccc23)c1,-12.3% (inactive)
3,O=C(c1cc(-c2ccc(O)cc2)on1)N1CCCc2ccccc21,91.2% (active)
4,Cc1ccc(S(=O)(=O)N(CC(O)CN2C(=O)NC(C)(C)C2=O)c2cccc([N+](=O)[O-])c2)cc1 (configuration not stated),-12.9% (inactive)
5,COc1ccc(-c2n[nH]c(C)c2-c2ccccc2OC)c(O)c1,13.4% (inactive)
6,COc1ccc2nc(Nc3nc(-c4ccncc4)cs3)sc2c1,53% (inactive)
7,Cc1ccc(C(=O)N(CC(=O)NC2CCCC2)c2ccc(F)cc2)s1,-7.38% (inactive)
8,O=C(c1ccc(CS(=O)(=O)c2ccccc2)o1)N1CCN(c2ccccc2)CC1,-5.16% (inactive)
9,O=C(CCl)Nc1ccc(Sc2ccc(NC(=O)CCl)cc2)cc1,16% (inactive)
10,O=C(c1cc(-c2ccc(Cl)cc2)on1)N1CCN(c2ccccc2)CC1,67.5% (active)
11,O=C(COC(=O)c1ccc2c(c1)OCCO2)NCc1ccccc1,19.3% (inactive)
12,O=C(c1ccccc1)c1ccc(C(=O)N2CCN(c3ccccc3)CC2)cc1,30.8% (inactive)
13,O=C1OC2(CCCCC2)CC2=C1C1O[C@](c3ccsc3)(Cc3ccccc31)O2,inactive
14,COc1cc(NS(=O)(=O)c2ccc(NC(=S)NC(=O)c3ccccc3)cc2)nc(OC)n1,-2.7% (inactive)
15,COc1ccc(NC(=O)CS(=O)(=O)c2ccccc2)cc1,28.2% (active)
16,COc1ccc(CCNC(=O)C2CCCN2C(=O)Nc2ccccc2)cc1OC (configuration not stated),9.89% (inactive)
17,CCN(CC)S(=O)(=O)c1ccc(C(=O)N2CCN(C3=NS(=O)(=O)c4ccccc43)CC2)cc1,16.6% (inactive)
18,S=C(NCc1cccnc1)Nc1ccc(Cl)cc1Cl,23.4% (inactive)
19,O=c1c2c(-c3ccccc3)ccnc2[nH]n1-c1ccccc1,38.7% (inactive)
20,COc1ccc(NC(=O)c2sccc2SCC#N)cc1,52.8% (active)
21,CC(=O)N1CCN(CC(C)(C)NS(=O)(=O)c2ccc(C)cc2)CC1,-4.99% (inactive)
22,O=C(NC(Cc1ccc(O)cc1)C(=O)O)/C(=C/c1ccccc1)NC(=O)c1ccccc1 (configuration not stated),8.2% (inactive)

# From PubChem BioAssay AID2315 (National Center for Advancing Translational Sciences (NCATS), 2010)
